Measured values from PubChem BioAssay (NCI).
This is part of a sample that, as a whole, favours compounds with a hit. Of some 79,000 tested, about 15% had one in any assay. Calls of active or inactive are those of the source. No stated cut-off is given here; in the data, active means growth inhibition above about 70%; inactive means the rest.

What was measured:
[1] = NCI Yeast Anticancer Drug Screen. Data for the rad52 strain (AID 147);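 further: 0% = growth of vehicle-treated control cultures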; settings: S. cerevisiae rad52 mutant growth inhibition, stronger effect = higher value
How it was run: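 Inhibition of yeast growth, referenced to vehicle controls, was the measured output for a strain with defective DNA damage repair.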

[2] = NCI Yeast Anticancer Drug Screen. Data for the wt1 strain (AID 149);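 further: 0% = growth of vehicle-treated wt1 cultures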; settings: S. cerevisiae wt1 strain (SPY 50644) growth inhibition, stronger effect = higher value
How it was run: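 Using yeast strain wt1, compound-induced growth inhibition was determined against vehicle-treated cultures.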

[3] = NCI Yeast Anticancer Drug Screen. Data for the rad50EPP+ strain (AID 151);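 further: 0% = growth of vehicle-treated control cultures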; settings: S. cerevisiae rad50 mutant strain, stronger effect = higher value
How it was run: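 Genetically defined yeast (rad50EPP+, DNA damage repair alteration) is grown with compound, and inhibition of growth is expressed relative to vehicle-treated controls.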

[4] = NCI Yeast Anticancer Drug Screen. Data for the rad50 strain (AID 155);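 further: 0% = growth of vehicle-only cultures of the same strain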; settings: S. cerevisiae rad50 strain growth inhibition, stronger effect = higher value
How it was run: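 Relative growth inhibition (compound vs vehicle) was measured in yeast with a defined repair-gene alteration.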

[5] = NCI Yeast Anticancer Drug Screen. Data for the mec2-1 strain (AID 157); settings: S. cerevisiae mec2-1 strain, stronger effect = higher value
How it was run: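 Each compound was tested on mec2-1 yeast, a strain altered in DNA damage repair or cell cycle control. Growth inhibition is reported relative to vehicle.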

[6] = NCI Yeast Anticancer Drug Screen. Data for the rad14 strain (AID 159);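 further: 0% = growth of vehicle-treated control cultures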; settings: S. cerevisiae rad14 strain growth inhibition, stronger effect = higher value
How it was run: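 Screen for anticancer potential: a yeast strain altered in DNA damage repair is grown with compound, and reduced growth is quantified against vehicle controls.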

[7] = NCI Yeast Anticancer Drug Screen. Data for the sgs1 mgt1 strain (AID 161);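 further: 0% = growth of cultures given vehicle only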; settings: S. cerevisiae sgs1 mgt1 strain, stronger effect = higher value
How it was run: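 Genetically altered yeast, compound exposure, growth inhibition relative to vehicle.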

[8] = NCI Yeast Anticancer Drug Screen. Data for the CLN2oe strain (AID 163);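 further: 0% = growth of vehicle-only control cultures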; settings: S. cerevisiae CLN2oe strain, stronger effect = higher value
How it was run: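 First, the altered yeast strain was treated with each compound; second, its growth was measured; finally, inhibition was derived by comparison with vehicle controls.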

[9] = NCI Yeast Anticancer Drug Screen. Data for the cln2 rad14 strain (AID 165);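 further: 0% = growth equal to vehicle treated cultures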; settings: S. cerevisiae cln2 rad14 strain, stronger effect = higher value
How it was run: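 Test compounds were added to cln2 rad14 yeast cultures; inhibition of growth was then determined by comparison with vehicle treatment.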

[10] = NCI Yeast Anticancer Drug Screen. Data for the bub3 strain (AID 167); settings: S. cerevisiae bub3 mutant strain, stronger effect = higher value
How it was run: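 Screening used yeast with an engineered genetic alteration affecting cell cycle control. Compound-exposed cultures were compared with vehicle cultures, and reduced growth was taken as inhibition.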

[11] = NCI Yeast Anticancer Drug Screen. Data for the wt2 strain (AID 169);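 further: 0% = growth of vehicle-treated yeast cultures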; settings: S. cerevisiae wt2 strain growth inhibition, stronger effect = higher value
How it was run: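 The panel's yeast strains carry defined changes in DNA repair or cell cycle genes. Each strain is grown with compound, and growth loss is scored relative to vehicle.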

[12] = NCI Yeast Anticancer Drug Screen. Data for the mlh1 strain (AID 171);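 further: 0% = growth of vehicle-treated control cultures of the same strain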; settings: S. cerevisiae mlh1 strain growth inhibition, stronger effect = higher value
How it was run: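 Inhibition values reflect reduced yeast growth in the presence of compound, referenced to vehicle controls, using a strain chosen for its alteration in DNA repair or cell cycle control.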

[13] = NCI Yeast Anticancer Drug Screen. Data for the sgs1 strain (AID 173);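 further: 0% = growth of vehicle-only control cultures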; settings: S. cerevisiae sgs1 mutant, stronger effect = higher value
How it was run: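 Vehicle-treated cultures served as reference for growth inhibition of a yeast strain altered in DNA damage repair or cell cycle control after compound exposure.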

[14] = NCI Yeast Anticancer Drug Screen. Data for the mlh1 rad18 strain (AID 175); settings: S. cerevisiae mlh1 rad18 strain growth inhibition, stronger effect = higher value
How it was run: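 Inhibition values reflect reduced growth of mutant yeast versus vehicle-treated controls following compound exposure; the mutations affect DNA damage repair.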

[15] = NCI Yeast Anticancer Drug Screen. Data for the rad18 strain (AID 177); settings: S. cerevisiae rad18 mutant growth inhibition, stronger effect = higher value
How it was run: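 Steps: expose repair-mutant yeast to compound; measure growth; express as inhibition relative to vehicle control.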

[16] = at 5.0 µM (retest, dose inferred, filed as 0.5)
[17] = at 50.0 µM (retest, dose inferred, filed as 5.0)

Measured: growth inhibition

O=C(Nc1ccccc1)OCCc1ccc(Cl)c(Cl)c1
inactive: [1]; at 1.2 µM 0% | [1]; at 3.7 µM 10% | [1]; at 11.0 µM 20% | [1]; at 33.0 µM 20% | [1]; at 100.0 µM 52% | [2]; at 1.2 µM -4% | [2]; at 3.7 µM -7% | [2]; at 11.0 µM -9% | [2]; at 33.0 µM 16% | [2]; at 100.0 µM 8% | [3]; at 1.2 µM 7% | [3]; at 3.7 µM 26% | [3]; at 11.0 µM 39% | [3]; at 33.0 µM 29% | [3]; at 100.0 µM 30% | [4]; at 1.2 µM -2% | [4]; at 3.7 µM 13% | [4]; [16] 0% | [4]; at 11.0 µM 29% | [4]; at 33.0 µM 66% | [4]; at 100.0 µM 51% | [5]; at 1.2 µM -3% | [5]; at 3.7 µM -4% | [5]; [16] 0% | [5]; at 11.0 µM -3% | [5]; at 33.0 µM 20% | [5]; [17] 65% | [5]; at 100.0 µM 47% | [6]; at 1.2 µM -5% | [6]; at 3.7 µM 1% | [6]; at 11.0 µM 15% | [6]; at 33.0 µM 31% | [6]; at 100.0 µM 53% | [7]; [16] 8% | [7]; [17] 54% | [8]; at 1.2 µM -8% | [8]; at 3.7 µM -4% | [8]; at 11.0 µM 26% | [8]; at 33.0 µM 53% | [8]; at 100.0 µM 58% | [9]; [16] -8% | [10]; at 1.2 µM -1% | [10]; at 3.7 µM 2% | [10]; [16] 6% | [10]; at 11.0 µM 37% | [10]; at 100.0 µM 52% | [11]; at 1.2 µM -7% | [11]; at 3.7 µM -6% | [11]; at 11.0 µM 5% | [11]; at 33.0 µM 24% | [11]; at 100.0 µM 8% | [12]; at 1.2 µM -3% | [12]; at 3.7 µM 2% | [12]; at 11.0 µM 22% | [12]; at 33.0 µM 46% | [12]; at 100.0 µM 46% | [13]; at 1.2 µM -19% | [13]; at 3.7 µM -9% | [13]; at 11.0 µM 2% | [13]; at 33.0 µM 22% | [13]; at 100.0 µM 47% | [14]; [16] 1% | [14]; [17] 60% | [14]; at 50.0 µM 58.9% | [15]; at 1.2 µM -4% | [15]; at 3.7 µM 7% | [15]; at 11.0 µM 17% | [15]; at 33.0 µM 45% | [15]; at 100.0 µM 53%
active: [4]; [17] 74% | [4]; at 50.0 µM 86.7% | [5]; at 50.0 µM 95.3% | [7]; at 50.0 µM 75.8% | [9]; [17] 85% | [9]; at 50.0 µM 86% | [10]; at 33.0 µM 75% | [10]; [17] 83% | [10]; at 50.0 µM 90.2%
